Most compounds without a hit are left out; they make up all but 6% or so of the library.
PLK1 PBD block = qHTS for Inhibitors of PLK1-PDB (polo-like kinase 1 - polo-box domain): Primary Screen; Plk1 PBD binding of FITC phosphopeptide, fluorescence polarization; Serine/threonine-protein kinase PLK1 (Homo sapiens), P53350; Potency, µM, for the others: max response, negative = inhibition, hits mostly inhibitors; AID 720504, 2013; 360,000 tested, 2.8% active; also: series mostly up to about 57 µM; nearly all actives have a fitted effect of over 65% in size
Target sequence (P53350 whole entry, looked up, the tested form may be a part): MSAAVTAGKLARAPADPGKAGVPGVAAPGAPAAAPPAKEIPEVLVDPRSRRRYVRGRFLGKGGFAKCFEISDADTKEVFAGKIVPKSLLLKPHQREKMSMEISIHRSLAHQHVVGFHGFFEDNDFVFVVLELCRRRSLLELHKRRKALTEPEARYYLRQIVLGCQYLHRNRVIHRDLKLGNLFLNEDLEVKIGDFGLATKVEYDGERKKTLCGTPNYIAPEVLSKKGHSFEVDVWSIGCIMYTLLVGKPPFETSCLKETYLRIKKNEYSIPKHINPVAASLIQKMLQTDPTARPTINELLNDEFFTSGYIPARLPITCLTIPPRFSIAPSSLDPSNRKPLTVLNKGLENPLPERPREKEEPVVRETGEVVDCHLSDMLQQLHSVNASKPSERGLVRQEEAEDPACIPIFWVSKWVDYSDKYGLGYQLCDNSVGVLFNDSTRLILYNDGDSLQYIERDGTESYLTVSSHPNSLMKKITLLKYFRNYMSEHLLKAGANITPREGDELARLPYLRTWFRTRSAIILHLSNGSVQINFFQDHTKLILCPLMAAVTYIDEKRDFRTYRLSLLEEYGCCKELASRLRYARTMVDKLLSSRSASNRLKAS
Tau fibril FP = qHTS for Inhibitors of Tau Fibril Formation, Fluorescence Polarization. Microtubule-associated protein tau (Homo sapiens), P10636. K18 P301L tau heparin fibrillization, Alexa594 FP, 6 h. Potency, µM (series often up to 57.7 µM), for the others: at the highest dose activity, negative = inhibition, actives largely listed as inhibitors. 280,000 tested, 0.39% active. AID 1468, 2008; also: nearly all actives have a fitted effect of over 55% in size
Target sequence (P10636 561-689 P618L limits assumed): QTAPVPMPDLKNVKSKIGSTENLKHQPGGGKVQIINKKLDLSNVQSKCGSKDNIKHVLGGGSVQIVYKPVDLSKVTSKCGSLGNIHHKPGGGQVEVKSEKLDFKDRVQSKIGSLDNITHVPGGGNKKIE
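Human K18 P301L fragment (15 uM unlabeled plus 0.24 uM Alexa 594-labeled) in 100 mM sodium acetate pH 7 with compound, aggregation induced by 20 uM heparin for 6 hr at 37 C. ThT (30 uM) added for 1 hr, then Alexa 594 FP read.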
Tau fluor cs = Counterscreen qHTS for Inhibitors of Tau Fibril Formation, Fluorescence Polarization; Potency, µM (titrated, usually from 57.7 µM), for inactives: at the top dose activity change, negative = decrease; tau K18 P301L Alexa594 fluorescence, heparin fibrillization; AID 1463, 2008; 280,000 tested, 0.93% active; also: nearly all actives have a fitted effect of over 55% in size
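Human K18 P301L tau (15 uM unlabeled plus 0.24 uM Alexa 594-labeled, final) in 100 mM sodium acetate pH 7 was mixed with compound and 20 uM heparin and incubated 6 hr at 37 C.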
Sfp inh = qHTS Assay for Inhibitors of Bacillus subtilis Sfp phosphopantetheinyl transferase (PPTase); 4'-phosphopantetheinyl transferase ffp (Bacillus subtilis), Q9F4F7; Biochemical Sfp PPTase activity, qHTS; Potency, µM, for the others: largest response in the series, negative = inhibition, usual class: inhibitors; 310,000 tested, 3.5% active; AID 1490, 2009;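 also: the enzyme is Sfp with the accession as filed and its product quenches rhodamine fluorescence; 0% = enzyme reaction without inhibitor and -100% = no enzyme wells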
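With Hepes-Na pH 7.6 buffer containing 10 mM MgCl2, Sfp (15 nM) modified BHQ-2-YbbR (12.5 uM) using rhodamine-CoA (5 uM). Two reads 30 minutes apart at 525/598 nm yielded each well's rate.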
VDR inh = Inhibitors of the vitamin D receptor (VDR): qHTS | 400,000 tested, 0.93% active | AID 504847, 2011 | VDR-SRC2-3 peptide fluorescence polarization, 2 h | Potency, µM, for inactives: max response, negative = inhibition, most hits filed as inhibitors | Vitamin D3 receptor (Homo sapiens), P11473
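The screen uses fluorescence polarization to detect compounds that interfere with recruitment of the SRC2-3 coactivator peptide to VDR; plates are read after 2 h at room temperature.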
Tau fibril ThT = qHTS for Inhibitors of Tau Fibril Formation, Thioflavin T Binding | Potency, µM (doses to about 57.4 µM), for inactives: at the highest dose activity, negative = inhibition, actives largely listed as inhibitors | 270,000 tested, 2.1% active | AID 1460, 2008 | Microtubule-associated protein tau (Homo sapiens), P10636 | recombinant tau K18 P301L (four-repeat tau fragment), heparin-induced fibrillization, ThT fluorescence; also: nearly all actives have a fitted effect of over 55% in size
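In this qHTS, human K18 P301L tau is incubated with compound and heparin for 6 hr at 37 C, and Thioflavin T fluorescence then reports fibril load.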
Starred values were filed as active, the others as inactive; u = inconclusive; x = no result shown; ! = not active in a repeat; [ ] = another dose, or the depositor's remark. Calls follow the shape of the dose curve; as a rule, active = well fitted curve in the direction sought with a large enough effect; inconclusive = small, poorly fitted or top-dose-only effect, or another doubt; inactive = no such curve, though single readings can be large; an effect the other way counts as inactive or inconclusive. Unless noted, % is scaled to controls: 0 for no effect and ±100 for the full control effect; potency is read from the fitted curve at half-maximal effect.

SMILES	PLK1 PBD block	Tau fibril FP	Tau fluor cs	Sfp inh	VDR inh	Tau fibril ThT
COc1cc(OC)c(C2C(C#N)=C(N)OC3=C2C(=O)CC(C)C3)cc1OC (stereo not drawn)	-16%	-5%	-8%	10%	-5%	-13%
Oc1ccc(O)c2c1C1c3ccccc3C2c2ccccc21	x	x	x	50µM*	x	x
CC(=O)N1CCN(C(=O)CC2OC(=O)c3ccccc32)CC1 (stereo not drawn)	27µM*	-4%	-12%	-23%	u	u
Cc1ccc(S(=O)(=O)N2[C@@H](c3ccc(C(C)(C)C)cc3)C(C(=O)O)=CC[C@H]2c2ccc(Cl)c(Cl)c2)cc1	27µM*	x	x	x	2%	x
Oc1cccc(C=NNc2ccccn2)c1	-4%	x	x	x	-14%	x
CC(C)CNC(=O)COC(=O)c1c2c(nc3ccccc13)/C(=C/c1cccs1)CC2	0%	-7%	u	45µM*	-7%	u
Cc1cc(O)c(/C=N/Nc2ccc(F)cc2)c(=O)o1	-20%	-6%	-10%	79µM*	-10%	-17%
c1cncc(-c2csc(-c3cccnc3)n2)c1	6%	x	x	12%	1%	x
Cc1cc(C(=O)N/N=C/c2c(C)[nH]n(-c3ccccc3)c2=O)n[nH]1	-9%	x	x	21%	1%	x
CNC(=O)COc1ccc(S(=O)(=O)N2CCCC2)cc1	5.3µM*	x	x	1%	50µM*	x
Cc1ccn2cc(CCNC(=O)CC(C)(C)C)nc2c1	-2%	-11%	-2%	11%	-17%	2%
COc1cccc(N2CCN(C(=O)c3ccc(=O)oc3)CC2C)c1 (stereo not drawn)	-14%	-4%	-15%	35µM*	2%	u
COc1ccc(Cc2nnc(NCCO)[nH]c2=O)cc1OC	6µM*	x	x	11%	u	x
CCCCC1=CC2=C(c3ccco3)C(=O)C(C)(OC(=O)c3ccc(OC)cc3)C(=O)C2=CN1CC(C)C (stereo not drawn)	-11%	-14%[11.6 µM]	-4%[11.6 µM]	3.5µM*!	u	-9%[11.5 µM]
CCOc1ccc(N2C(=O)C3CCCN3C2=S)cc1 (stereo not drawn)	21µM*	x	x	x	-11%	x
S=c1[nH]nc(-c2ccc(Cl)cc2)n1-c1ccc(Cl)cc1	u	x	x	23%	-13%	x
O=C(NC(=S)Nc1cccc([N+](=O)[O-])c1)c1ccccc1	-10%	u	-28%	45µM*	-22%	u
CC1(c2nc3ccccc3[nH]2)c2ccccc2C(=O)N1Cc1ccccn1 (stereo not drawn)	0%	x	x	x	x	x
OC[C@@H]1CN(Cc2ccc3c(c2)OCO3)C[C@H](n2cnc3c(N4CCN(c5ccccc5)CC4)ncnc32)O1	1%	x	x	x	x	x
O=C(CCc1nnc(CCc2c[nH]c3ccccc23)o1)NC1CCC1	24µM*	6%	-7%	-5%	u	-11%
Oc1ccc(N2CCN(Cc3cc4c(cc3Br)OCCO4)CC2)cc1	-15%	x	x	50µM*	-16%	x
Cc1cc(NC(=O)CSc2nnc(Nc3ccccc3)s2)no1	-11%	-14%	-9%	4%	-16%	-5%
O=C(c1cccc(OC2CCN(Cc3ccc(F)cc3)CC2)c1)N1CCCC1	21µM*	x	x	16%	-18%	x
CCCOC(=O)c1ccc(Oc2c(-c3ccc(O)cc3O)n[nH]c2C)cc1	-4%	-12%	-9%	22%	0%	-5%
COC(=O)c1ccc2c(=O)n(NC(C)=O)c(=S)[nH]c2c1	-10%	-4%	5%	4µM*	5%	-12%
SMILES	PLK1 PBD block	Tau fibril FP	Tau fluor cs	Sfp inh	VDR inh	Tau fibril ThT
N=C1S/C(=C\c2ccco2)C(=O)N1c1nccs1	-10%	-2%	-22%	u	6%	16µM*
O=S(=O)(O)c1ccc(SCc2ccccc2)nc1	21µM*	x	x	x	u	x
CCOc1ccc(CNC(=O)C2CCCN(c3nn4cc(-c5ccc(OC)cc5)nc4s3)C2)cc1 (stereo not drawn)	x	3%	-28%	x	6%	u
Cc1nn2c(-c3ccco3)ccnc2c1-c1ccc(F)cc1	x	-8%	-11%	x	18%	u
CCc1ccc(N2C(=O)CN(Cc3ccccc3)C2=S)cc1	-1%	x	x	2%	-12%	x
Cc1cccc(OCC(=O)NCc2ccc3c(c2)CCN3C(=O)c2ccccc2)c1	x	7%	-4%	x	4%	-12%
N#CC1=C2SCN(Cc3ccccc3)CN2C(=O)CC1c1cccs1 (stereo not drawn)	24µM*	u	-28%	1.1µM*	u	28µM*
CCOC(=O)SC1=N/C(=C\c2ccc(N(C)C)cc2)C(=O)S1	-13%	1%	-21%	-4%	-2%	4.5µM*
O=[N+]([O-])c1ccc(-c2cnc(SCc3ccccc3Cl)[nH]2)cc1	4%	-4%	16µM*[quencher]	10%	4%	14µM*
CC(C)OC(=O)c1ccc2ccc(-c3ccccc3)nc2c1	-1%	x	x	x	x	x
COc1ccc(NC(=O)c2ccccc2[N+](=O)[O-])cc1	5%	-2%	-10%	21%	-7%	-4%
O=C(O)CCn1c(SCCOc2ccccc2)nc2ccccc21	-8%	x	x	13%	2%	x
O=c1c(Br)c(Br)cnn1-c1ccccc1	-18%	u	-6%	27%	-1%	32µM*
O=C(O)Cn1c2ccccc2c2n[nH]c(=S)nc21	27µM*	x	x	45µM*	-15%	x
CCOC(=O)c1c(C)[nH]c(C)c1C(=O)COc1ncnc2ccccc12	12µM*	-4%	-8%	11%	u	-5%
CS(=O)c1ccccc1-c1nc(-c2ccc(Cl)cc2)no1 (stereo not drawn)	-10%	0%	-7%	7%	-2%	-6%
CCCCCNC(=O)c1ccc2c(=O)n(CCCN3CCCC3=O)c(=S)[nH]c2c1	-10%	-7%	-10%	-14%	-8%	-3%
COc1ccc(-c2[nH]c3ccccc3c2SCCNC(=O)c2cc3ccccc3oc2=O)cc1	-13%	14%	11µM*[quencher]	9%	-6%	u
CC1(C(=O)NS(=O)(=O)c2ccc(Cl)cc2)CCN1C(=O)C/C=C/c1ccccc1 (stereo not drawn)	-7%	x	x	x	x	x
Cc1ccc(-c2cc(C(=O)NCCCn3ccnc3)c3cc(Br)ccc3n2)o1	24µM*	-8%	-22%	-5%	-6%	u
COc1ccc(OC)c(C2C(C#N)=C(N)N(N(C)C)C3=C2C(=O)CCC3)c1 (stereo not drawn)	-5%	x	x	12%	-20%	x
Cc1nnnn1/C(=C\c1ccccc1)C(=O)OCC(=O)Nc1ccc(Cl)cc1F	-29%	x	x	x	40µM*	x
Cc1ccc(CNC(=O)CSCc2ccccc2C)cc1	x	-3%	-3%	x	7%	-2%
COc1cccc(NC(=O)NCc2ccccc2F)c1	12µM*	-3%	-4%	12%	u	2%

Screening data: PubChem BioAssay, National Center for Advancing Translational Sciences (NCATS)
